{"source": "PubChem BioAssay AID2061321", "about": "(National Center for Advancing Translational Sciences (NCATS), 2025)", "note": "Records with an inconclusive call do not appear. The source made the active and inactive calls. Calls follow the shape of the dose curve; as a rule, active = well fitted inhibition curve with a large enough effect; inconclusive = small, poorly fitted or top-dose-only effect; inactive = flat fitted curve, though single readings scatter. Non-standard residues stand in square brackets, D forms with d. Residues, ends and D or L forms follow the SMILES beside them. Dolaproine = CO[C@@H]([C@@H]1CCCN1)[C@@H](C)C(=O)O; Dil = CC[C@H](C)[C@H](NC)[C@@H](CC(=O)O)OC; NMeV = CN[C@H](C(=O)O)C(C)C"}
{"experiment": "Identification of antibody-drug conjugate (ADC) payloads which are substrates of ATP-binding cassette drug efflux transporters: ABCG2-H460 cell line", "details": "H460 MX20 (ABCG2) viability, CellTiter-Glo, 48 h", "text": "Antibody-drug conjugates (ADCs) feature an antibody recognizing a specific protein joined to a potent toxic payload. Numerous antibody-drug conjugates have received FDA approval; however, clinical resistance arises. Resistance mechanisms include decreased expression or mutation of the antibody target, impaired payload release, or increased expression of ATP-binding cassette (ABC) efflux transporters associated with multidrug resistance. We therefore sought to characterize the interaction of ABC multidrug transporters with ADC payloads. We performed a high-throughput screen with 27 common ADC payloads using cells lines expressing ABC transporters P-glycoprotein (P-gp, encoded by ABCB1) or ABCG2 (encoded by ABCG2). Confirmatory assays were also performed using cells transfected to express P-gp, ABCG2, or MRP1 (encoded by ABCC1). Several commonly used ADC payloads were substrates of P-gp, including calicheamicin gamma1, monomethyl auristatin E, DM1, and DM4. All the pyrrolobenzodiazepines tested - SJG136, SGD-1882, SG2057, and SG3199 - were substrates of P-gp, ABCG2, and MRP1. […] These findings highlight the risk of transporter-mediated resistance with certain ADC payloads and underscore the importance of selecting payloads that evade ABC transporter recognition in future ADC development.\nHEK-293 cells were transfected with empty vector (pcDNA) or vector containing the human ABCB1 (MDR-19), ABCG2 (R-5), or ABCC1 gene (MRP1) and were maintained in EMEM with 2 mg/mL G418 added to maintain transporter expression. The HeLa derivative KB-3-1 and the P-gp overexpressing KB-8-5-11 subline were maintained in DMEM; KB-8-5-11 additionally received 100 ng/mL colchicine. H460 parental cells were obtained from the Division of Cancer Treatment and Diagnosis Tumor Repository, National Cancer Institute at Frederick, MD and were cultured in RPMI. The ABCG2 expressing subline H460 MX20 was generated by selecting H460 cells in 20 nM mitoxantrone. Media in all cases was supplemented with 10% FBS and 1% penicillin-streptomycin. We explored 27 common ADC payloads, in two orthogonal, paired cell line sets-a drug selected and transfected set for each transporter--to identify substrates of the ABC transporters P-gp and ABCG2. Compounds were sourced from Levena Biopharma (San Diego, CA), Selleck Chem (Houston, TX), ChemieTek (Indianapolis, IN), or Microsource Discovery Systems (Gaylordsville, CT). Screening was performed as previously described. Briefly, cells were plated at a density of 500 cells/well in 1536 well plates with compounds added using a 1536-head pin tool (Kalypsys, San Diego CA). Cells were incubated with cytotoxic drugs and processed with CellTiter Glo reagent (Promega, Madison, WI) to determine viability after 48 hours. P-gp substrates were identified by comparing compound activity between paired sets of low-expressing (sensitive) and over-expressing (resistant) cell lines."}
{"smiles": "COC(=O)c1cc2c3c(cc(O)c2[nH]1)N(C(=O)c1cc2cc(OC)c(OC)c(OC)c2[nH]1)CC3CCl", "note": "(stereo unspecified)", "Potency": "0.4 nM (active)"}
{"smiles": "CCN(C(C)=O)[C@H]1CO[C@@H](O[C@H]2[C@H](O[C@H]3C#C/C=C\\C#C[C@]4(O)CC(=O)C(NC(=O)OC)=C3/C4=C\\CSSSC)O[C@H](C)[C@@H](NO[C@H]3C[C@H](O)[C@H](SC(=O)c4c(C)c(I)c(O[C@@H]5O[C@@H](C)[C@H](O)[C@@H](OC)[C@H]5O)c(OC)c4OC)[C@@H](C)O3)[C@@H]2O)C[C@@H]1OC", "Potency": "7.5 nM (active)"}
{"smiles": "CCN[C@H]1CO[C@@H](O[C@H]2[C@H](O[C@H]3C#C/C=C\\C#C[C@]4(O)CC(=O)C(NC(=O)OC)=C3/C4=C\\CSSSC)O[C@H](C)[C@@H](NO[C@H]3C[C@H](O)[C@H](SC(=O)c4c(C)c(I)c(O[C@@H]5O[C@@H](C)[C@H](O)[C@@H](OC)[C@H]5O)c(OC)c4OC)[C@@H](C)O3)[C@@H]2O)C[C@@H]1OC", "Potency": "1.1 nM (active)"}
{"smiles": "COc1cccc2c1C(=O)c1c(O)c3c(c(O)c1C2=O)C[C@@](O)(C(=O)CO)C[C@@H]3O[C@H]1C[C@H](N)[C@H](O)[C@H](C)O1", "Potency": "377 nM (active)"}
{"smiles": "CC[C@]1(O)CC2CN(CCc3c([nH]c4ccccc34)[C@@](C(=O)OC)(c3cc4c(cc3OC)N(C)[C@H]3[C@@](O)(C(=O)OC)[C@H](OC(C)=O)[C@]5(CC)C=CCN6CC[C@]43[C@@H]65)C2)C1", "note": "(stereo partly specified)", "Potency": "533 nM (active)"}
{"smiles": "COc1cc2cc(c1Cl)N(C)C(=O)C[C@H](O)[C@]1(C)O[C@H]1[C@H](C)C1C[C@@](O)(NC(=O)O1)[C@H](OC)/C=C/C=C(\\C)C2", "Potency": "4750 nM (active)"}
{"smiles": "COc1cccc2c1C(=O)c1c(O)c3c(c(O)c1C2=O)C[C@@](O)(C(=O)CO)C[C@@H]3O[C@H]1C[C@H]2[C@H](O[C@@H]3[C@@H](OC)OCCN32)[C@H](C)O1", "Potency": "0.0598 nM (active)"}
{"smiles": "CC(C)(C)OC(=O)Nc1ccc2[nH]c(C(=O)N3C[C@@H](CCl)c4c3cc(O)c3ccccc43)cc2c1", "Potency": "2.1 nM (active)"}
{"smiles": "CN(C)CCOc1ccc2[nH]c(C(=O)N3C[C@@H](CCl)c4c3cc(O)c3ccccc43)cc2c1", "Potency": "0.2 nM (active)"}
{"smiles": "CC[C@H](C)[C@@H]([C@@H](CC(=O)N1CCC[C@H]1[C@H](OC)[C@@H](C)C(=O)N[C@@H](Cc1ccccc1)C(=O)O)OC)N(C)C(=O)[C@@H](NC(=O)[C@@H](NC)C(C)C)C(C)C", "note": "(H-[NMeV]V[Dil][Dolaproine]F-OH)", "Potency": "5330 nM (active)"}
{"smiles": "CCc1c2c(nc3ccc(O)cc13)-c1cc3c(c(=O)n1C2)COC(=O)[C@]3(O)CC", "Potency": "11.9 nM (active)"}
